# Experimental data reported in the supplement of paper PMC10849652.
# The full data set covers some 7,900 targets. This sample favours those with a hit. About 0.6% of all pairs of compound and target were hits. A number with no mark means an inactive call.
# Key:
# Experiment in all cases: log2 fold change, soluble protein after heating vs DMSO (PISA); higher = thermal stabilisation; K562 cells, 10 uM, 30 min; active = over 0.2 and 3.5 SD of the protein, either way, in both replicates (recomputed)
# [1] = compound: CC1=C(C=C(C=C1)NC(=O)C2=CC(=CC=C2)C(C)(C)C#N)NC3=CC4=C(C=C3)N=CN(C4=O)C
# In short: (§1)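 Quantification of soluble protein used TMTpro 16plex LC-MS/MS, with channel sums equalised. Samples were the supernatant after 21,000xg for 90 min of pooled aliquots from K562 cells (2×10^6 cells/mL) treated with 10 μM compound for 30 min, heated for 3 min over 48°C-58°C, and extracted in PBS with 0.5% NP-40 at 4°C. Values, from duplicates, describe thermal stability against control samples on a log2 fold-change scale.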
# [2] = compound: CC1=C(C=C(C=C1)NC(=O)C2=CC(=CC=C2)N(C)C)NC(=O)C3=CC=C(C=C3)O
# In short: as §1
# [3] = compound: CC1=CC=C(C=C1)SC2=C3C=C(SC3=CN=C2)C(=O)N
# In short: as §1
# [4] = compound: CCCS(=O)(=O)Nc1ccc(F)c(C(=O)c2c[nH]c3ncc(-c4ccc(Cl)cc4)cc23)c1F [vemurafenib]
# In short: as §1
# [5] = compound: CCCS(=O)(=O)Nc1ccc(F)c(C(=O)c2c[nH]c3ncc(Cl)cc23)c1F
# In short: as §1
# [6] = compound: CCCc1cc(C)[nH]c(=O)c1CNC(=O)c1cc(-c2ccnc(N3CCN(C)CC3)c2)cc2c1cnn2C(C)C
# In short: as §1
# [7] = compound: CCN(CC)Cc1ccc2cc(COC(=O)Nc3ccc(C(=O)NO)cc3)ccc2c1 [givinostat]
# In short: as §1
# [8] = compound: CCN(CCCOc1ccc2c(Nc3cc(CC(=O)Nc4cccc(F)c4)[nH]n3)ncnc2c1)CCOP(=O)(O)O [barasertib]
# In short: as §1
# [9] = compound: CC[C@@H]1C(=O)N(C)c2cnc(Nc3ccc(C(=O)NC4CCN(C)CC4)cc3OC)nc2N1C1CCCC1
# In short: as §1
# [10] = compound: CC[C@@H]1C(=O)N(C)c2cnc(Nc3ccc(C(=O)N[C@H]4CC[C@H](N5CCN(CC6CC6)CC5)CC4)cc3OC)nc2N1C(C)C [volasertib]
# In short: as §1
# [11] = compound: CC[C@H](C)N1C=C(C2=C(C=C(C=C21)C3=CN=C(C=C3)N4CCNCC4)C(=O)NCC5=C(C=C(NC5=O)C)C)C
# In short: as §1
# [12] = compound: CCn1c(C(=O)N(C2CC2)C2CC2)cc2c3c(ncn3C)c(Nc3cc(C)n(C)n3)nc21
# In short: as §1
# [13] = compound: CCn1cc(-c2ccnc3[nH]c(-c4cccc(CN(C)C)c4)cc23)c(-c2ccc(NC(=O)N(C)C)cc2)n1
# In short: as §1
# [14] = compound: CN(C)CC(=O)Nc1ccc2[nH]c(=O)c3ccccc3c2c1
# In short: as §1
# [15] = compound: CN(CCOC1=CC=C(C=C1)C[C@H]2C(=O)NC(=O)S2)C3=CC=CC=N3 (racemic) [rosiglitazone]
# In short: as §1
# [16] = compound: CN1C2=C(C3=C1C(=O)N(N=C3)CC4=CC(=CC=C4)N)SC(=C2)S(=O)C
# In short: as §1
# [17] = compound: CN1CCC(CNc2ccc3ncc(-c4cccc(OC(F)(F)F)c4)n3n2)CC1
# In short: as §1
# [18] = compound: CC1=NC(=CC=C1)C2=C(N=C(N2)C(C)(C)C)C3=CC4=NC=CN=C4C=C3
# In short: as §1
# [19] = compound: CCCCN(Cc1ccc(C(=O)NO)cc1)C(=O)Nc1ccccc1 [Nexturastat A]
# In short: as §1
# [20] = compound: CC[C@H](C)[C@@H](C(=O)N[C@@H]([C@@H](C)O)C(=O)N[C@@H](CC(C)C)C(=O)[C@]1(CO1)C)NC(=O)[C@H]([C@@H](C)CC)N(C)C(=O)C [epoxomicin]
# In short: as §1
# Sequence of UniProt O95273 (O95273 whole entry, looked up): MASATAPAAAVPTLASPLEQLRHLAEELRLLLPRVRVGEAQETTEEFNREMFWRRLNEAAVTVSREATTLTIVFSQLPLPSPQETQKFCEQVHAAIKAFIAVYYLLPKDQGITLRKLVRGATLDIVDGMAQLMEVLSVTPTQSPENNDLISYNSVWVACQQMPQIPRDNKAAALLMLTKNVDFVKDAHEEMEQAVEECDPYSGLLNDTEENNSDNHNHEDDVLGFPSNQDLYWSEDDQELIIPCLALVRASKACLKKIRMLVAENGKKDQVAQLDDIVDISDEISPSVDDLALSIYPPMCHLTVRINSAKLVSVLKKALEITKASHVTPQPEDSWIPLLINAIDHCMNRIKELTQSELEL
# Sequence of UniProt Q92851 (Q92851 whole entry, looked up): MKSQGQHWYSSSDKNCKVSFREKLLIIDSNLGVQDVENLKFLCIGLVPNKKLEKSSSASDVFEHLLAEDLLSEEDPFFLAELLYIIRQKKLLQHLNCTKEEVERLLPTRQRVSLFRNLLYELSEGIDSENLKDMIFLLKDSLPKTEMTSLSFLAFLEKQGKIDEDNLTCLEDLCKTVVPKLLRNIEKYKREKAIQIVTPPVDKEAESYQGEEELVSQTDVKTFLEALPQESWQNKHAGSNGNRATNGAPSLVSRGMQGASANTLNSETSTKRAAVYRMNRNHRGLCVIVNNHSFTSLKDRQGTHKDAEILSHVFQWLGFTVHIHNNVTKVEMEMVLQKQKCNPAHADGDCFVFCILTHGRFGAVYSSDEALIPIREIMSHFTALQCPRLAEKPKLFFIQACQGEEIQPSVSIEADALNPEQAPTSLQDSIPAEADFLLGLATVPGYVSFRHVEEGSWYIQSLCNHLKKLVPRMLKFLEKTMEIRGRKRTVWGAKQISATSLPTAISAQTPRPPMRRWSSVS
# Sequence of UniProt Q6UUV7 (Q6UUV7 whole entry, looked up): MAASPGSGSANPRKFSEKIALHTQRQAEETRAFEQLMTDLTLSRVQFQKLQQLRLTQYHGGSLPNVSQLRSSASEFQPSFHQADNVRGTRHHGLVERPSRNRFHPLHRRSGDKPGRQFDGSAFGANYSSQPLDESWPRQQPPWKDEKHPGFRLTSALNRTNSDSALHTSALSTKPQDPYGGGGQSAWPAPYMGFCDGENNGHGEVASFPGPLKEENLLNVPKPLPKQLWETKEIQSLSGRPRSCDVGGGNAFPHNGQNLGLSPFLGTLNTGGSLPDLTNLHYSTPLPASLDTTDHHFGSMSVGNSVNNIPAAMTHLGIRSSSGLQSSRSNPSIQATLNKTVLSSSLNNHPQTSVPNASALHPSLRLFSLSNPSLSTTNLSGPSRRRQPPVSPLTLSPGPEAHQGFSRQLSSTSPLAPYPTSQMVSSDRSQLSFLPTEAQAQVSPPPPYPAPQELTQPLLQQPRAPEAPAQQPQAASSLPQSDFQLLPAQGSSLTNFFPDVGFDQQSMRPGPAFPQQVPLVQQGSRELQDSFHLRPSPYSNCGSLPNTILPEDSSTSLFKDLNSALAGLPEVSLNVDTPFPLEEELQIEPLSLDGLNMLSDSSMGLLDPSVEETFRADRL
# Sequence of UniProt P49336 (P49336 whole entry, looked up): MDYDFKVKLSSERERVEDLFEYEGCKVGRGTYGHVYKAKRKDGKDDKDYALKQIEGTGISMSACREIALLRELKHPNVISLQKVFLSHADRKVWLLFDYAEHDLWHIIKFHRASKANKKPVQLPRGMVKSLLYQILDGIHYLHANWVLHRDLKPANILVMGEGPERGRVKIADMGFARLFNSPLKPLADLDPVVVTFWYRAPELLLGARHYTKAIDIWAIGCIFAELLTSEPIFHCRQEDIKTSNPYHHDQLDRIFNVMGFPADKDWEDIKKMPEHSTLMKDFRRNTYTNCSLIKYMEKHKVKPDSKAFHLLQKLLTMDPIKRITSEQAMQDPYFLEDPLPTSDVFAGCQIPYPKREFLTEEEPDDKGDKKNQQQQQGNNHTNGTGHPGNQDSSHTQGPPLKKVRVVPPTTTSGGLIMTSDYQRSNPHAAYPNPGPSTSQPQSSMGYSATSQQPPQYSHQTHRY
# Sequence of UniProt P46527 (P46527 whole entry, looked up): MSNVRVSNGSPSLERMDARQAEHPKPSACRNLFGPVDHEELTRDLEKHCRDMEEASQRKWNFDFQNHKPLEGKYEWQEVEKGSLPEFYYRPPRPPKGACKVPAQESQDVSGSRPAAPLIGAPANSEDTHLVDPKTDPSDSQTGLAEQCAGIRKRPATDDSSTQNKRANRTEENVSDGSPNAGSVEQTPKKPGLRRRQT
# Sequence of UniProt Q9UBY8 (Q9UBY8 whole entry, looked up): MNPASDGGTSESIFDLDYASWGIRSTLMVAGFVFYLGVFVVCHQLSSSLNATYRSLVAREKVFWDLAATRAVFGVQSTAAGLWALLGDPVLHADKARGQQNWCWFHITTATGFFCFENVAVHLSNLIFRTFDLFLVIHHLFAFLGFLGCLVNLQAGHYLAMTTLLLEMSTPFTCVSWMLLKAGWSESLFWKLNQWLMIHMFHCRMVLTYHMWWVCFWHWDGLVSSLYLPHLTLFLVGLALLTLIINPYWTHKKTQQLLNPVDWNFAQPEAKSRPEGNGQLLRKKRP
# Sequence of UniProt Q92828 (Q92828 whole entry, looked up): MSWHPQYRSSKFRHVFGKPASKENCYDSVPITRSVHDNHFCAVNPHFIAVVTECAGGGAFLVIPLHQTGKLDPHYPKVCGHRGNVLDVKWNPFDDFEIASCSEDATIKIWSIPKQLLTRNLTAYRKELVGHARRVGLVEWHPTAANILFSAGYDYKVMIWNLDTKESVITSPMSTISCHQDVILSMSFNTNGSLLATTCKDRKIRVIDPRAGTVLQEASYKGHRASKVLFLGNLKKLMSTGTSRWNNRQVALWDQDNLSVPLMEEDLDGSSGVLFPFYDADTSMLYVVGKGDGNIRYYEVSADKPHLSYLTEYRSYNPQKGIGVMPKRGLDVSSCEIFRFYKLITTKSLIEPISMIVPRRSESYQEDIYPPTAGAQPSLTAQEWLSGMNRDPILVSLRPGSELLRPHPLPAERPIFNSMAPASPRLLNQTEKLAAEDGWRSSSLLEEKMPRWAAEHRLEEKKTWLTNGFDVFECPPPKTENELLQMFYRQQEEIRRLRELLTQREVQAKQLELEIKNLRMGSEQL
# Sequence of UniProt P24863 (P24863 whole entry, looked up): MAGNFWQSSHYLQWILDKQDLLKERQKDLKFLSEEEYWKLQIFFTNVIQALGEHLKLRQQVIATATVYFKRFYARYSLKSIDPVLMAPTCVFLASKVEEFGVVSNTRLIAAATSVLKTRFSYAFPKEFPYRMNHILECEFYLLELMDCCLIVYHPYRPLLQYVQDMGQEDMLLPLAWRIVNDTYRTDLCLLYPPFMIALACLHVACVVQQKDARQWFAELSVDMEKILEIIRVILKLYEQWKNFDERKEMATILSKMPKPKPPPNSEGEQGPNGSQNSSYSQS
# Sequence of UniProt Q6P5X5 (Q6P5X5 whole entry, looked up): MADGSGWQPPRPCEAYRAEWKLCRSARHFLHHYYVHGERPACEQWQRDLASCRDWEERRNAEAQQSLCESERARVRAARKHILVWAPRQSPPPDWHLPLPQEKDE
# Sequence of UniProt Q7Z4R8 (Q7Z4R8 whole entry, looked up): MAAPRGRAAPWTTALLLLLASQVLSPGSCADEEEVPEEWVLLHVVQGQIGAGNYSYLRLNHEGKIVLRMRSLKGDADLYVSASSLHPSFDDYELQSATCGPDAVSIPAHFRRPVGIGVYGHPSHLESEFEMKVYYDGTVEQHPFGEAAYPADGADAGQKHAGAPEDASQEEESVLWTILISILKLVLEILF
# Sequence of UniProt Q8WUD6 (Q8WUD6 whole entry, looked up): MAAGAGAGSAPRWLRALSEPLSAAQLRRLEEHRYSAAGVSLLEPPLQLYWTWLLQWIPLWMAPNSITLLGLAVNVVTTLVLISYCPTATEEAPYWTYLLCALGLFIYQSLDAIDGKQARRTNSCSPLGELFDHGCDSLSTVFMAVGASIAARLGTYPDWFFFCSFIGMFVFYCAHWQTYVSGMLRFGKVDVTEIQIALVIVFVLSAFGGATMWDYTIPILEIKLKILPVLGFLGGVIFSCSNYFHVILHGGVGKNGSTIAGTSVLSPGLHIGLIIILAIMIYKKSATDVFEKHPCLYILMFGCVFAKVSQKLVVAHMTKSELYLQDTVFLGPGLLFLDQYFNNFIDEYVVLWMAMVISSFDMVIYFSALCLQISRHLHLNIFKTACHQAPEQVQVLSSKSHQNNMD
# Sequence of UniProt Q9BWU1 (Q9BWU1 whole entry, looked up): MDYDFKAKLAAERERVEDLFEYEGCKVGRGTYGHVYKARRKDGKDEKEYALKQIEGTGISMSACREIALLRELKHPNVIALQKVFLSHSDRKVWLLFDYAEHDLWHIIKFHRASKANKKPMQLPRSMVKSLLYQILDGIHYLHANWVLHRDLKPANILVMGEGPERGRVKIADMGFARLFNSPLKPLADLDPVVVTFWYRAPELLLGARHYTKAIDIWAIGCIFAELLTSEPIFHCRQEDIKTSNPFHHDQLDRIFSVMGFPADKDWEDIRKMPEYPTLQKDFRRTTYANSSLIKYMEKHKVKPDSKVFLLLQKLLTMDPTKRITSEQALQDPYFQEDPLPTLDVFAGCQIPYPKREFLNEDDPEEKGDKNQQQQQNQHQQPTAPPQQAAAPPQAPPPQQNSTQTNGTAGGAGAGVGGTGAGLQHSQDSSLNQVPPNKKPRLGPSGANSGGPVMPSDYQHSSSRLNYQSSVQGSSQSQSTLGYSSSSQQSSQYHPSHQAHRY
# Sequence of UniProt Q9Y2V0 (Q9Y2V0 whole entry, looked up): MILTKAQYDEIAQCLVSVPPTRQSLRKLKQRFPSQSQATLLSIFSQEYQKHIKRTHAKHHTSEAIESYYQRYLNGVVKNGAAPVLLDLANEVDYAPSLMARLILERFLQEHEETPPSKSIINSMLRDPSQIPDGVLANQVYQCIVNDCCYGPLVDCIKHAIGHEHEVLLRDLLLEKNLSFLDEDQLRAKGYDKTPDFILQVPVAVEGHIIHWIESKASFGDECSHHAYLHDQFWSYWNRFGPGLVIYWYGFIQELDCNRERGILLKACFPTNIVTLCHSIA
# Sequence of UniProt P24311 (P24311 whole entry, looked up): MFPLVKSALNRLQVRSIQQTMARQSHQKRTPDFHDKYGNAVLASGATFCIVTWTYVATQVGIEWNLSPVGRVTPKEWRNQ
Target,log2 fold change [1],log2 fold change [2],log2 fold change [3],log2 fold change [4],log2 fold change [5],log2 fold change [6],log2 fold change [7],log2 fold change [8],log2 fold change [9],log2 fold change [10],log2 fold change [11],log2 fold change [12],log2 fold change [13],log2 fold change [14],log2 fold change [15],log2 fold change [16],log2 fold change [17],log2 fold change [18],log2 fold change [19],log2 fold change [20]
CORO2A (UniProt Q92828),0.014,0.157,0.01,0.063,0.054,0.026,0.002,0.065,0.164,-0.075,0.01,-0.016,0,-0.038,0.011,-0.022,-0.096,–,–,–
C15orf41 (UniProt Q9Y2V0),0.022,-0.026,-0.017,0.015,0.032,–,-0.012,–,-0.04,-0.188,–,-0.023,-0.333 (active),-0.022,–,0.019,0.001,-0.002,-0.006,-0.165
CASP10 isoform 4 (UniProt Q92851),0.015,0.026,0.085,-0.015,0.014,0.034,–,0.121,-0.091,-0.582 (active),0.015,–,0.121,-0.016,-0.093,0.023,-0.331,0,0.125,0.004
CDK19 (UniProt Q9BWU1),-0.032,0.212,0.246,0.057,-0.026,-0.109,-0.133,–,0.016,-0.064,0.069,0.038,-0.1,-0.068,–,0.003,0.456,–,-0.039,-0.114
CDK8 (UniProt P49336),0.002,-0.005,0.322,0.041,0.044,-0.081,0.02,-0.343,0.096,-0.039,–,0.027,-0.236,-0.044,-0.02,-0.025,0.356,0.064,-0.125,-0.098
CHPT1 (UniProt Q8WUD6),0.088,0.055,0.132,–,0.051,0.047,–,–,-0.324,-0.228,0.119,–,-0.042,–,–,0.047,-0.79 (active),–,0.114,-0.176
CIR1 (UniProt Q86X95),-0.04,-0.38,0.047,-0.156,-0.129,0.047,-0.015,-0.105,0,0.049,–,-0.015,0.055,0.142,-0.169,0.234,-0.458,-0.018,0.199,-0.212
CAB39L (UniProt Q9H9S4),-0.142,-0.008,0.004,-0.013,-0.001,–,-0.025,0.043,-0.134,-0.054,–,0.008,0.161,-0.169,0.107,-0.047,0.072,-0.043,0.003,0.018
CDK17 isoform 2 (UniProt Q00537),0.105,–,0.061,-0.098,-0.085,0.042,0.003,0.055,-0.153,-0.079,–,0.032,-0.012,0.046,0.038,0.022,0.051,-0.051,0.172,0.07
CRTC3 (UniProt Q6UUV7),-0.017,0.087,0.033,-0.093,0.144,-0.543 (active),–,0.035,–,0.051,–,–,–,-0.117,0.148,–,–,–,-0.049,0.094
CCNC (UniProt P24863),0.207,-0.072,–,0.105,–,-0.086,0.011,-0.024,–,–,–,0.031,-0.178,-0.011,-0.022,0.032,0.4 (active),0.031,0.008,0.035
C19orf54 (UniProt Q5BKX5),0.096,-0.053,0.127,-0.118,0.077,–,0.044,–,0.054,-0.06,–,-0.152,0.056,0.036,–,-0.177,-0.141,-0.104,-0.025,0.094
COX7B (UniProt P24311),0.048,–,0.045,-0.148,0.136,-0.188,-0.013,-0.025,-0.011,0.024,-0.052,0.065,-0.035,0.04,-0.033,0.015,0.323 (active),0.094,-0.056,0.023
CCNDBP1 (UniProt O95273),-0.104,0.027,–,-0.074,–,-0.091,-0.046,0.088,0.088,–,0.133,-0.045,-0.036,-0.094,0.032,0.013,-0.048,–,–,–
CLN8 (UniProt Q9UBY8),-0.018,0.081,-0.085,-0.001,-0.109,-0.132,-0.086,0.051,0.069,0.001,0.077,-0.101,0.005,0.145,0.327,0.135,0.191,–,–,–
COPS3 isoform 2 (UniProt Q9UNS2),-0.154,0.03,0.066,-0.303,-0.14,-0.162,–,0.065,0.079,0.031,0.001,–,-0.075,-0.165,-0.046,–,-0.124,-0.128,-0.113,0.059
C22orf39 (UniProt Q6P5X5),-0.033,0.059,-0.058,–,0.205,0.017,0.044,-0.042,–,0.134,-0.042,-0.08,–,–,-0.119,0.043,–,-0.008,-0.024,0.081
C6orf120 (UniProt Q7Z4R8),-0.054,0.045,0.018,-0.035,0.069,–,-0.011,0.017,0.066,-0.101,0.019,0.095,–,-0.155,0.06,-0.245,–,-0.094,–,–
CDKN1B (UniProt P46527),-0.016,-0.009,-0.026,-0.176,-0.048,0.057,0.051,-0.063,–,0.028,-0.083,-0.034,0.036,0.025,0.067,0.06,0.073,0,0.148,0.393
